Results reported in ChEMBL document CHEMBL3988442, “University of Dundee, Small-Polar-MMV Screening Library” (2021).
For some assays here: Potency and affinity values are given separately.

Key:
Parameters in all cases: scale not given: direction of the effect not stated beside the values
[1] = target: Protein translocase subunit SecA (Escherichia coli (strain K12)) (UniProt P10408); assay: Assay to Identify E. coli SecA ATPase Inhibitors; assay type: functional; conditions: 30 µM
[2] = target: T1, Ubiquitin-activating enzyme e1, putative (Leishmania donovani (strain BPK282A1)) (UniProt E9BSI1); assay: Leishmania donovani Ubiquitin Activating Enzyme (LdE1); assay type: functional; conditions: 30 µM
T1 sequence (whole entry): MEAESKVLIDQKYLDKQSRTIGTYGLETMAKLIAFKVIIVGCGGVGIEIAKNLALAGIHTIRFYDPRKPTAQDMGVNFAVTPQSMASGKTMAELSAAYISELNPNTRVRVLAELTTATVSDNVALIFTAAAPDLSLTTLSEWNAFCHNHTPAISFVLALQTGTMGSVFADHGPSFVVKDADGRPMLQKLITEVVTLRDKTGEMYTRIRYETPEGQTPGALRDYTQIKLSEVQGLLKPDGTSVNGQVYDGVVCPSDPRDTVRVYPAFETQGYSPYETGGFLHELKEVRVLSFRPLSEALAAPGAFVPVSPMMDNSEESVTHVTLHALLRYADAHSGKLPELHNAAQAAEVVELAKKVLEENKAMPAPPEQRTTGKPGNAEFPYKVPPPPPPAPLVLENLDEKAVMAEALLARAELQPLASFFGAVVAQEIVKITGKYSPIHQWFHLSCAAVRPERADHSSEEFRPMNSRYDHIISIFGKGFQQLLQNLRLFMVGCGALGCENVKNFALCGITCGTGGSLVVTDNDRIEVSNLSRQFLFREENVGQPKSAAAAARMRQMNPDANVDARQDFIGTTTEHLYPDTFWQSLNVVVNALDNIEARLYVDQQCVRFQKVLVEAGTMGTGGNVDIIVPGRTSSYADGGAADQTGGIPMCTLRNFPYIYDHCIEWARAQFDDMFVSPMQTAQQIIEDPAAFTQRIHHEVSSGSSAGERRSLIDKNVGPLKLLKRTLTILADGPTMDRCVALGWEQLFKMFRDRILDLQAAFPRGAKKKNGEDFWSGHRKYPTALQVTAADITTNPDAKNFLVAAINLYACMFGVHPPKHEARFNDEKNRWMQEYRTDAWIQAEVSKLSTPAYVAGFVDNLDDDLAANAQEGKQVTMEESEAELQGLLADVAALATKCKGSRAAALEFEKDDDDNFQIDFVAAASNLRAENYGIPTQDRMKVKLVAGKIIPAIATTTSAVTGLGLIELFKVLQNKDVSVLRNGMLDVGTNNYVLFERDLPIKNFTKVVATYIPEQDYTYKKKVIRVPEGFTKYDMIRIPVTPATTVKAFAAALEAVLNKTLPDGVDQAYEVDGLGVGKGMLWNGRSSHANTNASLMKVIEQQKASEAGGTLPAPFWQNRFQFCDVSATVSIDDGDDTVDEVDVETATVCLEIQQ

[3] = target: Sialic acid-binding Ig-like lectin 9 (Homo sapiens) (UniProt Q9Y336); assay: Hs-Siglec9 ALPHAscreen SOP 20170721; conditions: 10 µM
Trypanosoma cruzi = assay: Trypanosoma cruzi phosphomannomutase and mannose-1-phosphate guanylyltransferase assay; assay type: functional; conditions: 10 µM
[4] = target: T2, Arginase-2, mitochondrial (Homo sapiens) (UniProt P78540); assay: in vitro enzyme assay to detect the production of urea directly proportional to the activity of Arginase II; assay type: functional; conditions: 33.3 µM; also: in the data most compounds retested in dose-response had high values
T2 sequence (whole entry): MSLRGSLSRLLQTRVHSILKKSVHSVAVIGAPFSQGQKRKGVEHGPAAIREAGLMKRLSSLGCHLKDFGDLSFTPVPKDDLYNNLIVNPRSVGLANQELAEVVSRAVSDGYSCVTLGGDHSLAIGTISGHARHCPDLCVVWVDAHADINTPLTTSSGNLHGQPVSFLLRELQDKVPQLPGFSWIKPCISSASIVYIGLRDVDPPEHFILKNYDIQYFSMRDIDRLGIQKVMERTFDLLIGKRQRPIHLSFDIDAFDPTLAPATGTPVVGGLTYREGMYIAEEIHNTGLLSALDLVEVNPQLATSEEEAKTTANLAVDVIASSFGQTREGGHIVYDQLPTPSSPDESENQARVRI

[5] = target: T3, Proteasome subunit beta (Trypanosoma cruzi) (UniProt O96673); assay: Trypanosoma cruzi proteasome chymotrypsin-like activity (TcProtChymo) assay.; also: in the data most compounds retested in dose-response had high values; assay type: functional; conditions: 9.37 µM
T3 sequence (whole entry): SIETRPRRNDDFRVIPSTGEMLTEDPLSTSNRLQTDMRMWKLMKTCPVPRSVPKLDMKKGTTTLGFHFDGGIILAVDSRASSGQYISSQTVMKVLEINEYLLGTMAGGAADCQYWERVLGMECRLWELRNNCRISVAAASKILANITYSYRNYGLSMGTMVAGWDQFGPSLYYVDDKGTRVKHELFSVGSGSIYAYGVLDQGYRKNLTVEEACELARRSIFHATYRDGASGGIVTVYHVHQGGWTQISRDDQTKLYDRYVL

Homo sapiens = species on record: Homo sapiens; assay: To identify inhibition of the IFN signalling (Jak-Stat) pathway via expression of an eGFP reporter gene under the control of an IFN-stimulated response element (ISRE) containing MxA promoter.; assay type: functional; conditions: 30 µM
[6] = target: T4, Tyrosyl-tRNA synthetase, putative (Trypanosoma cruzi (strain CL Brener)) (UniProt Q4DSP6); assay: Trypanosoma cruzi tyrosyl tRNA synthetase (TcYRS) _High Tyrosine SOP; assay type: functional; conditions: 30 µM; also: in the data most compounds retested in dose-response had high values
T4 sequence (whole entry): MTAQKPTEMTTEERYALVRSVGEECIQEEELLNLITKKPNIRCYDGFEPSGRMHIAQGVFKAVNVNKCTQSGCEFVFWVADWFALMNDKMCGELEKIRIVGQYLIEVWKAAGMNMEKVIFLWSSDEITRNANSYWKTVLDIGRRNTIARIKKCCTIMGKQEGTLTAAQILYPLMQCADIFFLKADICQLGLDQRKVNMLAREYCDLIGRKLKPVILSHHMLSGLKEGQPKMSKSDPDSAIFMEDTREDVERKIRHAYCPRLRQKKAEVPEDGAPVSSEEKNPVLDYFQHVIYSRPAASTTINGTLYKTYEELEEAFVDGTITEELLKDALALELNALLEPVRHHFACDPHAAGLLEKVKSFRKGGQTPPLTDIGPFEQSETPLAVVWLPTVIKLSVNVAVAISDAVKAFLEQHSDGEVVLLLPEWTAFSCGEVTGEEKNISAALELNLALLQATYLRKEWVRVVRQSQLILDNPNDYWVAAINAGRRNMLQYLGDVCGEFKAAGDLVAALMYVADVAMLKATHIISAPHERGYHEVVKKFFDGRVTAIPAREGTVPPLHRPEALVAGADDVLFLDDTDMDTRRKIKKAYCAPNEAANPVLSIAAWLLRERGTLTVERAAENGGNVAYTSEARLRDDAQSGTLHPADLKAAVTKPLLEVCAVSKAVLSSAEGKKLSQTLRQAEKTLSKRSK

[7] = target: T4, Tyrosyl-tRNA synthetase, putative (Trypanosoma cruzi (strain CL Brener)); assay: Trypanosoma cruzi tyrosyl tRNA synthetase (TcYRS) SOP; assay type: functional; conditions: 30 µM
[8] = target: Chromo domain-containing protein 1 (Saccharomyces cerevisiae (strain ATCC 204508 / S288c) (Baker's yeast)) (UniProt P32657); assay: ScCHD-1 Enzyme Inhibition Assay; assay type: functional; conditions: 30 µM; also: in the data most compounds retested in dose-response had high values
Chromo domain-containing protein 1 (Saccharomyces cerevisiae (strain ATCC 204508 / S288c) (Baker's yeast)), sequence (P32657 whole entry, the tested form may be a part): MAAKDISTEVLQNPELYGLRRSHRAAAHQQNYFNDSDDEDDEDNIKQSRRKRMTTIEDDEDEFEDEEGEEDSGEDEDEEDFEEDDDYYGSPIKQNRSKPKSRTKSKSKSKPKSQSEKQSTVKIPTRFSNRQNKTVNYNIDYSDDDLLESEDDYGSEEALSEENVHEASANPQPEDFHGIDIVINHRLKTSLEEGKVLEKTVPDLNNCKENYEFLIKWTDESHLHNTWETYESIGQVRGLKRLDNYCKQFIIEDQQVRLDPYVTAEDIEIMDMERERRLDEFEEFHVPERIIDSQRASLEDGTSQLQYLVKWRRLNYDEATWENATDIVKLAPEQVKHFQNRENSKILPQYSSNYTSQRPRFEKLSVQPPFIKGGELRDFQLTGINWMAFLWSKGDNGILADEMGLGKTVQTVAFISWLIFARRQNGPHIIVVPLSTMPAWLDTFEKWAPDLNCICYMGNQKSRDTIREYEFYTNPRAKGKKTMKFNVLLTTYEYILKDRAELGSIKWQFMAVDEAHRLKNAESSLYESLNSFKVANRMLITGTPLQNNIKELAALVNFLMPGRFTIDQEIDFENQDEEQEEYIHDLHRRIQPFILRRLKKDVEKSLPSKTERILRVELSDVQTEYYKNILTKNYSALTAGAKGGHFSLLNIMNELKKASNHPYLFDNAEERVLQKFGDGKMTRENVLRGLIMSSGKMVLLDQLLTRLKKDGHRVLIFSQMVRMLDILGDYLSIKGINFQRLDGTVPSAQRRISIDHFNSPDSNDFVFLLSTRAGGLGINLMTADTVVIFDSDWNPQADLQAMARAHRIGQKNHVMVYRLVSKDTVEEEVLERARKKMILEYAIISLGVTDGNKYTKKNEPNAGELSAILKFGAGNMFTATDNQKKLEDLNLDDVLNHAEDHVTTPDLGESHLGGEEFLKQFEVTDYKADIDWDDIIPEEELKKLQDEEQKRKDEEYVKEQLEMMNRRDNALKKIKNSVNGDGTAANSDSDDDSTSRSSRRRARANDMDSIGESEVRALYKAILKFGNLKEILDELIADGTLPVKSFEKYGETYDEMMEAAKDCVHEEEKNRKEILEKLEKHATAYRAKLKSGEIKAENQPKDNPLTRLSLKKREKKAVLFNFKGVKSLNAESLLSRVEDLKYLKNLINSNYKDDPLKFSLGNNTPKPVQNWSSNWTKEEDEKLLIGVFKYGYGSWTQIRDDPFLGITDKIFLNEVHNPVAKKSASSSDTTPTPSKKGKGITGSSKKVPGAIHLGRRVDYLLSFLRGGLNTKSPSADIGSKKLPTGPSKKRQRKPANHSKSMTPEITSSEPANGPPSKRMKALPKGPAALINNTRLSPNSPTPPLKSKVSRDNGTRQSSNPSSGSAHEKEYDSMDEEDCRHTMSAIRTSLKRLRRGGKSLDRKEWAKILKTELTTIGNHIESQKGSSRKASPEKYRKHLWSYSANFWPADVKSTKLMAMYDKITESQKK

Sialic acid-binding Ig-like lectin 9 (Homo sapiens), sequence (Q9Y336 whole entry): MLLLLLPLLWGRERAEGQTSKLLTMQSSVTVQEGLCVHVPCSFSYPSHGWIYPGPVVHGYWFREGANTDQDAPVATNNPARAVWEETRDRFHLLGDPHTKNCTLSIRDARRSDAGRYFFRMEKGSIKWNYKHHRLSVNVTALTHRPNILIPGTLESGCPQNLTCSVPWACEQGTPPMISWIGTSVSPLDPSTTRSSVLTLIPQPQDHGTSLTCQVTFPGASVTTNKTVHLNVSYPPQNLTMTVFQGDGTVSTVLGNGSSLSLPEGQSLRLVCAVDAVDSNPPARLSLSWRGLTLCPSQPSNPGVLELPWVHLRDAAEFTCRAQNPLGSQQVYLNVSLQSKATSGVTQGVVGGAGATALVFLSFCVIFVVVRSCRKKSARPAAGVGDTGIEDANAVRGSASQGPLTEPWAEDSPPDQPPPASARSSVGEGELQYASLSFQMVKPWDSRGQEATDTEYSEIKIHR
Protein translocase subunit SecA (Escherichia coli (strain K12)), sequence (P10408 whole entry): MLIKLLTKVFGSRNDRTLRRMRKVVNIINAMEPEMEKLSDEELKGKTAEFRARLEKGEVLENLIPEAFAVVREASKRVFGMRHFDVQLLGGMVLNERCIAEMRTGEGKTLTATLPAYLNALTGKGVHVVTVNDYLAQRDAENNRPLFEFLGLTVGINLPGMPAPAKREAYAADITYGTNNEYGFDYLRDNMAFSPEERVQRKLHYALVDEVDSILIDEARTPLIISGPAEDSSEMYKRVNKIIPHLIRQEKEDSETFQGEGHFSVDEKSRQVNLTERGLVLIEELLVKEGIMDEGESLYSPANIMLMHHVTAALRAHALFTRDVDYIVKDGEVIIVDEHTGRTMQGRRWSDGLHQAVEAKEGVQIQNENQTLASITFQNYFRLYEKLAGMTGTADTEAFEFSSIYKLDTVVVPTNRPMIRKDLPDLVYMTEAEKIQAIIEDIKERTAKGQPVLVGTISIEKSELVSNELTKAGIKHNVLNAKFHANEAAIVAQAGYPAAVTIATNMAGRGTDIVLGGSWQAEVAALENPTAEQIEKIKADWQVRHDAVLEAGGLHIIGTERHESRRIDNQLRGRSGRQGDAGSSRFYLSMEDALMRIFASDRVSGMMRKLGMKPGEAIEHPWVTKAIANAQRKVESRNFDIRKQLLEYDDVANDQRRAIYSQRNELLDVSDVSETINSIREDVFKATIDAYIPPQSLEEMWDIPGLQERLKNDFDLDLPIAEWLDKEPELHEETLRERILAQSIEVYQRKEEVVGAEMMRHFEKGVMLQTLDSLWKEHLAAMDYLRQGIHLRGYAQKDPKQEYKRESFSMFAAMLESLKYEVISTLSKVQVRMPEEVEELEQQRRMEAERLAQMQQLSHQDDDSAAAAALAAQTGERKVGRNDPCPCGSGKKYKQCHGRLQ

| Compound | Percent Effect [1] [%] | Percent Effect [2] [%] | Percent Effect [3] [%] | Percent Effect (Trypanosoma cruzi) [%] | Percent Effect [4] [%] | Percent Effect [5] [%] | Percent Effect (Homo sapiens) [%] | Percent Effect [6] [%] | Percent Effect [7] [%] | Percent Effect [8] [%] |
| --- | --- | --- | --- | --- | --- | --- | --- | --- | --- | --- |
| Cc1cc(NC(=O)C(C)N2CCCN(c3nccs3)CC2)on1 (stereo not given) | -5.38 | 7.69 | 6.57 | 1.03 | 5.74 | 7.08 | 12.4 | 0.478 | 8.43 | 6.1 |
| Cc1ccoc1-c1nnc(CN2CCCC(Cn3cncn3)C2)o1 (stereo not given) | -4.32 | 0 | 3.64 | 2.54 | 7.38 | -8.45 | 14.1 | 3.35 | 1.21 | -1.2 |
| CC(C)NC(=O)CC1COC2(CCN(Cc3cccs3)CC2)C1 (stereo not given) | -3.1 | 16.9 | -2.18 | -3.19 | 1.37 | 4.89 | -2.98 | 4.83 | 7.5 | -13.3 |
| Cc1nc(O)c2nnn(C[C@H]3CCCN3C(=O)C(C)(C)C)c2n1 | -2.69 | 12 | 5.82 | -2.37 | -1.33 | 7.88 | 12.7 | 5.29 | 10 | -20.8 |
| CCn1nc2c(cc1=O)CN(Cc1nc(-c3ccccn3)no1)CC2 | -4.5 | 12.8 | -6.79 | -0.469 | -2.87 | 14.1 | 28.1 | 0.478 | 6.02 | 0.402 |
| CCC(=O)N1CCCC1c1nccnc1Nc1nc(C)cc(C)n1 (stereo not given) | -0.0687 | 14.7 | 0.282 | 0.789 | 2.21 | 15.8 | 6.52 | 2.12 | 7.5 | -21.6 |
| Cc1ncnc(NCc2cc3n(n2)CCCN(S(C)(=O)=O)C3)c1C | -4.52 | 8.11 | 3.12 | -1.07 | -1.75 | 7.71 | -0.0892 | 5.85 | 14.6 | -4.37 |
| Cc1noc(C)c1CN(C)C(=O)NC1CCN(c2ncccn2)CC1 | -4.16 | 10.3 | -17.2 | 11.7 | -0.82 | 9.64 | 13.1 | 5.26 | 20.5 | -9.27 |
| COc1c(C2CCCN2C(=O)c2cncnc2C)c(C)nn1C (stereo not given) | 0.687 | 20.8 | 0.3 | -7.46 | -3.48 | 18.8 | 21.6 | 3.92 | 9.41 | -6.48 |
| CCN1CCC2(C=C(C(=O)NC3CC3)c3ccccc32)CC1 | 2.3 | 6.49 | -1 | 1.13 | 0 | -2.49 | -10.8 | -0.966 | 2.5 | -3.59 |
| Cc1ccc(NC2CCN(C(=O)c3n[nH]c4ccccc34)CC2)nn1 | -2.85 | 5.33 | 0.786 | -5.62 | 3.55 | -2.29 | 12.2 | 3.68 | 5.13 | -6.5 |
| CC(C)c1cc(NC(=O)CN2CCNC(=O)C2)on1 | -0.0493 | 26 | -4.98 | -0.933 | -1.43 | 11.2 | 1.34 | 7.84 | 21.2 | -9.71 |
| O=c1[nH][nH]cc1-c1ccnc(NCCN2CCCC2)n1 | 3.78 | 10.7 | -2.82 | -4.82 | -8.87 | 7.38 | 13.2 | -4.74 | -5.13 | -14.5 |
| O=C(NCc1cc(O)ncn1)C1COc2ccccc2C1 (stereo not given) | -3.59 | 10.8 | 17.9 | 3.59 | 12.9 | 13 | 9.77 | 5.85 | 17.1 | -2.86 |
| Cc1noc(C2CCN(C(=O)CCNS(C)(=O)=O)CC2)n1 | -2.97 | 10.3 | 4.81 | 3.47 | 3.69 | 5.89 | 3.03 | 4.31 | 18.1 | -0.743 |
| CN1CCC(c2ncc3c(n2)CCN(C(=O)CC2C=CCC2)C3)CC1 (stereo not given) | 1.34 | 14.7 | -4.21 | -1.58 | 3.1 | 9.03 | 7.04 | 12.7 | 22.5 | -23.1 |
| CCC1c2ccsc2CCN1C(=O)NCc1cc[nH]n1 (stereo not given) | -7.17 | 7.69 | -4.75 | -4.79 | 0 | 7.25 | 21.4 | 2.39 | 6.02 | -1.84 |
| CCc1nc(C2CCCN2C(=O)c2nc(C)n3ccccc23)no1 (stereo not given) | -0.63 | 2.67 | -0.749 | -5.02 | 4.43 | 3.65 | 15 | 4.74 | 5.13 | -15.8 |
| CC(C)(C)n1ncc2c1NC(=O)CC2c1ccc(OCC(N)=O)cc1 (stereo not given) | -6.78 | 5.41 | -0.0971 | 0.097 | 1.75 | 11.8 | -6.02 | 9.04 | 14.6 | -0.195 |
| COc1ccc(CC(=O)N2CCc3nnc(N(C)C)cc3C2)cc1F | -3.64 | 12.8 | -2.71 | -1.97 | 1.23 | 17.7 | 20.5 | 5.26 | 6.02 | -0.877 |
| O=C(NCCO)c1ccn(-c2ccc3ccccn23)n1 | -3.79 | -32.5 | -8.91 | 3.99 | -8.5 | 19.1 | 7.26 | 11.1 | -2.56 | -0.759 |
| CC(C)(C)C(O)CN1CCN(C(=O)c2cccc3ncccc23)CC1 (stereo not given) | -3.23 | 12.8 | -15.5 | -7.23 | -0.41 | 8.11 | -0.457 | 3.35 | 10.8 | -6.72 |
| CC(C)=CCN1CCC(c2nccn2Cc2cscn2)CC1 | -6.89 | 5.41 | 7.33 | 9.8 | -5.94 | 9.07 | -16 | 6.92 | 14.6 | -4.64 |
